Test [1] has as its target Lysosomal acid glucosylceramidase (Homo sapiens) (UniProt P04062). Kind of test: Glucocerebrosidase-p2 (AID 348; in the data active = potency below about 10 µM; note: potency is the fitted concentration of half-maximal effect). The conditions noted are these: purified GBA, blue fluorogenic substrate, 40 min. The procedure, abridged: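 Compounds titrated from 0.6 nM upwards against 0.2 nM enzyme in pH 5.9 citric acid/KH2PO4, taurocholate, tween-20; blue fluorogenic substrate 80 uM, 40 min room temperature, stopped and read Ex 365/Em 440 for AC50.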

Test [2] in a line: AP1 Signaling Pathway (AID 357).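 Note: ME-180 reporter cells stimulated with EGF at its EC50 level; % is set by controls: 0 for no effect and ±100 for the full control effect.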 Conditions: ME-180 AP-1-bla reporter, EGF-induced, beta-lactamase ratio, 5 h; at 7.69 µM (top of the series) unless noted. The procedure, abridged:
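Beta-lactamase reporter under AP-1 response element, ME-180 background. Stimulus: EC50 EGF. Compound exposure 5 h, 37 °C. Detection: CCF4, 2.5 h RT, 460/530 nm. Values: AC50 from titration.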

The nature of test [3]: NFAT Signaling Pathway (AID 444).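 Note: carbachol stimulus at about its EC50 of 1 µM final; % is set by controls: 0 for no effect and ±100 for the full control effect.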 Conditions: Jurkat NFAT-bla M1, carbachol, beta-lactamase ratio, 5 h; at 7.69 µM (top of the series) unless noted. The procedure, abridged:
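Jurkat cells carrying an NFAT-driven β-lactamase reporter and co-transfected muscarinic M1 receptor were treated with compound plus carbachol (1 uM final, an EC50 level) for 5 h at 37 °C. CCF4 loading followed for 1 h at RT; 460/530 nm ratio gave %activity.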

Test [4] can be described thus: Stat Signaling Pathway (AID 446).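 Note: ME-180 cervical cancer cells given 40 pM IL-6 alongside compound; SIE-controlled beta-lactamase reporter measured as 460/530 nm FRET emission ratio; % is set by controls: 0 for no effect and ±100 for the full control effect.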 The conditions noted are these: ME-180 SIE beta-lactamase reporter, IL-6 stimulated, 5 h; at 7.69 µM (top of the series) unless noted. In outline:
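ME-180 cells carrying a SIE-driven beta-lactamase reporter are stimulated with 40 pM IL-6 for 5 h at 37C in the presence of compound. The 460/530 nm FRET substrate ratio is read after 2.5 h at RT. Data are normalised to 300 pM IL-6 and to 125 nM JAK inhibitor controls.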

The target of test [5] is Glucocorticoid receptor (Homo sapiens) (UniProt P04150). The experiment in a line: GR-GFP Redistribution (AID 450;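 active = compounds whose dose series gives a full or clear partial fitted curve of increased nuclear translocation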; note: potency is the fitted concentration of half-maximal effect). Conditions: U2OS GR-GFP nuclear translocation, laser cytometry, 2 h.
Test [6] shares this target. The experiment in a line: GR-EFC Redistribution (AID 451; calls by dose curve; note: potency is the fitted concentration of half-maximal effect). The conditions noted are these: CHO-K1 GR-EFC translocation, beta-gal luminescence, 2 h. The procedure, abridged: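 CHO-K1 cells stably expressing nuclear-localized β-gal enzyme acceptor and GR fused C-terminally to the enzyme donor fragment; ligand-driven nuclear translocation restores β-gal by complementation. Compounds titrated up to 46 uM final, 2 h at 37 °C; luminescence read.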

Test [7] addresses Mitogen-activated protein kinase 10 (Mus musculus) (UniProt Q61831). Kind of test: JNK3 AlphaScreen Assay (AID 530).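 Note: kinase came from lysate of stimulated human HepG2 cells; signal reports phosphorylation of biotinylated GST-cJun 1-79 at Ser73 with 10 µM ATP; % is set by controls: 0 for no effect and ±100 for the full control effect.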 Conditions: JNK3 lysate, c-Jun phosphorylation; series mostly up to 57.1 µM. In outline: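 Inhibitors reduce antibody binding to phosphorylated biotin-cJun, lowering AlphaScreen luminescence. Lysates from HepG2 cells pre-activated by IL-1beta plus TNF-alpha supplied JNK3; compounds were titrated.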
(In general: Alpha assays give light when donor and acceptor beads are brought close together.)

The target in test [8] is Cytochrome P450 3A4 (Homo sapiens) (UniProt P08684). The experiment in a line: qHTS Assay for Activators of Cytochrome P450 3A4 (AID 885; active = well fitted curve in the direction sought with a large enough effect; an effect the other way counts as inactive or inconclusive; note: nearly all actives have a fitted effect of over 65% in size). The conditions noted are these: recombinant CYP3A4, Luciferin-PPXE luminescence, 60 min; series mostly up to 57.1 µM. The procedure, abridged: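 Human CYP3A4 (20 nM) with Luciferin-PPXE at 25 uM (its KM) in 200 mM KPO4; 10 min compound preincubation, then NADPH regeneration and 60 min reaction at RT. Luciferin read by luminescence; normalized to 57 uM ketoconazole full inhibition.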

Test [9] in a line: Primary qHTS for small molecule stabilizers of the endoplasmic reticulum resident proteome: Secreted ER Calcium Modulated Protein (SERCaMP) assay (AID 1508630; active = well fitted curve in the direction sought with a large enough effect; an effect the other way counts as inactive or inconclusive; note: % is set by controls: 0 for no effect and ±100 for the full control effect). Conditions: SH-SY5Y GLuc-SERCaMP (Gaussia luciferase released on ER calcium loss) secretion, thapsigargin, luminescence; series mostly up to 38.4 µM. The procedure, abridged: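 GLuc-SERCaMP-expressing SH-SY5Y cells, pretreated 16 h with compound, are challenged with thapsigargin to empty ER calcium stores; after 4 h, coelenterazine is added directly to the medium and luminescence is imaged.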
Background: In qHTS, concentration-response curves come from the screen itself.

Test [10] deals with 3',5'-cyclic-AMP phosphodiesterase 4B (Homo sapiens) (UniProt Q07343). Kind of test: qHTS Assay for Inhibitors of PDE-IV (AID 607; active = well fitted activation curve with a large enough effect in the main read-out, with a control signal flat, not every such curve was filed as active; note: % of control where 0% means no effect). The conditions noted are these: HEK293 ACTOne CNG channel cells, membrane potential fluorescence; series mostly up to 22.9 µM. In outline: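 HEK293 ACTOne cells with CNG channel (1000/well), endogenous PDE4; membrane potential dye, compounds up to 22.9 uM final. Fluorescence Ex 535/Em 590; RO 20-1724 (100 uM final) as reference.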

Test [11] is described as follows: qHTS Assay for Identification of Small Molecule Agonists for Hypoxia Response Element Signaling Pathway (AID 914; active = well fitted activation curve with a large enough effect in the signal ratio, with a control signal flat, not every such curve was filed as active; the % refers to the signal ratio; note: potency is the fitted concentration of half-maximal effect; for activation: % of control where 0% means no effect). Conditions: ME-180 (cervical carcinoma) HRE-bla reporter, beta-lactamase ratio, CoCl2, 17 h; activation: stronger effect = higher value. In outline: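 A beta-lactamase reporter under hypoxia response element control in ME-180 cells served as the system. Compound titrations plus EC50 CoCl2 ran 17 h at 37 degrees Celsius; AC50 values were fitted from %Activity.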

The values that follow come from PubChem BioAssay (NCATS).

Values without a mark were called inactive. Inconclusive results are not listed. The source made the active and inactive calls. Unless noted, calls come from the whole dose curve; as a rule, active = well fitted curve in either direction with a large enough effect (not every such curve was filed as active); inconclusive = small, poorly fitted or top-dose-only effect, or another doubt; inactive = flat fitted curve, though single readings scatter. Where only a bound is given, the exact number is not on record here.

Chain of 3',5'-cyclic-AMP phosphodiesterase 4B (Homo sapiens) (Q07343 whole entry, looked up): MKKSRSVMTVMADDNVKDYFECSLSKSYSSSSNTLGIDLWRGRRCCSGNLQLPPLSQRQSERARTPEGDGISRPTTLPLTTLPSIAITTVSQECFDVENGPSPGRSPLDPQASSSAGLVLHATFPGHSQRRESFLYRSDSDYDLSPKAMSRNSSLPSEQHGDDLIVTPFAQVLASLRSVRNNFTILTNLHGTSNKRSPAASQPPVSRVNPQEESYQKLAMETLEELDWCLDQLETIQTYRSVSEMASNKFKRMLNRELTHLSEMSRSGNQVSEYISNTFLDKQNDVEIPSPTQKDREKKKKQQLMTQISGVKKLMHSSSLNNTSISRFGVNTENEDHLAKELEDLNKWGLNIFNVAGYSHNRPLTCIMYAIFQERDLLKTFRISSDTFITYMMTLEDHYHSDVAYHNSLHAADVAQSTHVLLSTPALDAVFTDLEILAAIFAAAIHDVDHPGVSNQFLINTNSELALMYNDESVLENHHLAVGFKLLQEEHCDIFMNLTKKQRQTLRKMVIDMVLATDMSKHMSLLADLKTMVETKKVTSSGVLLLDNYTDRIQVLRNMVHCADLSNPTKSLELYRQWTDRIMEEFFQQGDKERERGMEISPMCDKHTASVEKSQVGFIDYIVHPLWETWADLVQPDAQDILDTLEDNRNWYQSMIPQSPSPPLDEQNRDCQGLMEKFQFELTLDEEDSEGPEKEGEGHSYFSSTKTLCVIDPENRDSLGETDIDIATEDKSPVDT
Chain of Lysosomal acid glucosylceramidase (Homo sapiens) (P04062 whole entry, looked up): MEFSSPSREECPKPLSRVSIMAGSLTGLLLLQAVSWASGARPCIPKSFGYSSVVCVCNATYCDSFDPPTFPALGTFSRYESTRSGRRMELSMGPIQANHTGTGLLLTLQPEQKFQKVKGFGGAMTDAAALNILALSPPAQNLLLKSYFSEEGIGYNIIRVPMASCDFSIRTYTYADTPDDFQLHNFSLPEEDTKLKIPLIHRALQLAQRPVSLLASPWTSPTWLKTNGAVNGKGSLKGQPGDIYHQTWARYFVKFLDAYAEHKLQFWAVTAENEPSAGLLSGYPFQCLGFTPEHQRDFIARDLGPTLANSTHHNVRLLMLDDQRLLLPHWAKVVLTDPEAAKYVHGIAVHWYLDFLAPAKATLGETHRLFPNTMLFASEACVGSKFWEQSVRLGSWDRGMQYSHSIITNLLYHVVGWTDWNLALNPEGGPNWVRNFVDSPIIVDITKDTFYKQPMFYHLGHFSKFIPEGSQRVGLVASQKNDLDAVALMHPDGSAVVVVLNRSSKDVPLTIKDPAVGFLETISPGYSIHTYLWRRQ
Chain of Glucocorticoid receptor (Homo sapiens) (P04150 whole entry, looked up, the tested form may be a part): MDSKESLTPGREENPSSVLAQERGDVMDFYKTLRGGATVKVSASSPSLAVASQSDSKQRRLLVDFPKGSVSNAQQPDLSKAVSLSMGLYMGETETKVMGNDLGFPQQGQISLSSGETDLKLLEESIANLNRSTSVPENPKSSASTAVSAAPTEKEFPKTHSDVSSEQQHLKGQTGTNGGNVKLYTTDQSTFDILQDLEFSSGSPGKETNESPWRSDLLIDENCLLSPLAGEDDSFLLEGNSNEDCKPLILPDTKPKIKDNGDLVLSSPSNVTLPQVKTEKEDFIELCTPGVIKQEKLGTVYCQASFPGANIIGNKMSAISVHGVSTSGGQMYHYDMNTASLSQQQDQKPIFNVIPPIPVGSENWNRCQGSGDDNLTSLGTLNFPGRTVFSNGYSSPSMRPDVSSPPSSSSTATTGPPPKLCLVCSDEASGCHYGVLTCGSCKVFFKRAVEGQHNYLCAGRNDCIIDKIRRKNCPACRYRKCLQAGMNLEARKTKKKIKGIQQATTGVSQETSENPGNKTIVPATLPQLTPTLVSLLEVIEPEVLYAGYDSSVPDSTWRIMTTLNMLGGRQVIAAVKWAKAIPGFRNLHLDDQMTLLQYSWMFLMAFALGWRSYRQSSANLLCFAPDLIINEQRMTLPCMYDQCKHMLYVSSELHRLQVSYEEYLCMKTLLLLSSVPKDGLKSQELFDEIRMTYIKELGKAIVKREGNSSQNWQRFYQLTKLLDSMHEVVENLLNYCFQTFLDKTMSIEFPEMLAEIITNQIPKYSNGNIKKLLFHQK
Chain of Cytochrome P450 3A4 (Homo sapiens) (P08684 whole entry, looked up): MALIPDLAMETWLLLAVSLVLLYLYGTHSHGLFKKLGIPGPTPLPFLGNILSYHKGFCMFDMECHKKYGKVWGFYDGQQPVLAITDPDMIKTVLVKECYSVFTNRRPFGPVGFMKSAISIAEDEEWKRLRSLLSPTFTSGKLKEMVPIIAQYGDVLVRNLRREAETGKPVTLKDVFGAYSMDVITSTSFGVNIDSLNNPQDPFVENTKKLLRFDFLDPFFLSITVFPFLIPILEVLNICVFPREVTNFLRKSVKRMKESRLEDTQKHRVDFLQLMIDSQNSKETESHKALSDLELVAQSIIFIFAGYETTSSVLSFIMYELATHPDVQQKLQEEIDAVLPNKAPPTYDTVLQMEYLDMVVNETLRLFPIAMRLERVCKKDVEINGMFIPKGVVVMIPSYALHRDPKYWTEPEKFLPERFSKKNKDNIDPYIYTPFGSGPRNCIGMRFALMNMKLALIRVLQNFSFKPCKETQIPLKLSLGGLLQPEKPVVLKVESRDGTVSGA

Take `Cc1nc2cnc(OCc3ccccc3)nc2n(CCC#N)c1=O`: the Potency is more than 11.4 µM in [1], more than 9.22 µM in test [5] and more than 46 µM in test [6]. Further, the activity change, negative = inhibition is 2.98% in [2] and -3.58% in [3]. Besides, in [4], the activity, negative = inhibition is -1.87%. The Potency entry in [7] and in [8] was “inactive” in each case. The result in test [9] was inactive.
With `O=c1c(-c2cccc(F)c2)nc2cncnc2n1Cc1ccccc1`, the Potency is more than 11.4 µM in test [1], more than 9.22 µM in [5] and more than 46 µM in [6]. Besides, the activity change, negative = inhibition in [2] is -7.86%; in test [3], -7.28%. Besides, the activity, negative = inhibition in test [4] was -8.08%. For the same molecule, the Potency entry in test [8] was “inactive”. Further, the result in test [9] was inactive.
`COc1cccc(Cn2c(=O)c(-c3cc(F)cc(F)c3)nc3cnc(OC)nc32)c1`: the Potency in test [1] is more than 11.4 µM; in test [5], more than 9.22 µM; in test [6], more than 46 µM. The activity change, negative = inhibition in test [2] is -16.9%; in [3], -18.1%. Besides, the activity, negative = inhibition in [4] was -4.81%. Moreover, the Potency entry in [7] and in [10] was “inactive” each time. In addition, the outcome in test [9] was inactive.
With `COc1cccc(Cn2c(=O)cnc3cnc(N4CCOCC4)nc32)c1`, the Potency in [1] is more than 11.4 µM; in test [5] it was more than 9.22 µM; in test [6] it was more than 46 µM. In addition, the activity change, negative = inhibition was -21.3% in test [2] and -0.938% in test [3]. Also, in [4], the activity, negative = inhibition was -11%. The Potency result in test [7] is “inactive”. In addition, the outcome in test [9] was inactive.
With `COc1ccc(Oc2ncc3ncc(=O)n(CCC#N)c3n2)cc1`, the figures for the Potency in [1], in test [5] and in test [6] were more than 11.4 µM, more than 9.22 µM and more than 46 µM, respectively. In addition, the activity change, negative = inhibition in test [2] is -11.3%; in test [3] it was -5.59%. Besides, the activity, negative = inhibition in test [4] is -8.02%. The Potency entry in test [7] is “inactive”. In addition, the result in [9] was inactive.
As to `O=c1c(-c2ccc(F)c(F)c2)nc2cncnc2n1Cc1ccccc1`, the figures for the Potency in test [1], in [5] and in test [6] were more than 11.4 µM, more than 9.22 µM and more than 46 µM, respectively. Moreover, the activity change, negative = inhibition in test [2] is -0.964%; in test [3], -10.8%. In addition, the activity, negative = inhibition in test [4] is 3.53%. Moreover, the Potency result in test [7] is “inactive”. Also, the result in [9] was inactive.
In the case of `COc1ccc(Oc2ncc3nc(C)c(=O)n(C4CC4)c3n2)cc1`, the results for the Potency in [1], in [5] and in test [6] were more than 11.4 µM, more than 9.22 µM and more than 46 µM, respectively. For the same molecule, the results for the activity change, negative = inhibition in test [2] and in [3] were -0.17% and -5.38%, respectively. Also, the activity, negative = inhibition in test [4] was -4.78%. For the same molecule, the Potency entry in [7] and in test [10] was “inactive” in each case. Further, the activation in [11] is -6.35%. Moreover, the result in [9] was inactive.
Turning to `COc1cccc(Cn2c(=O)c(-c3ccc(Cl)cc3)nc3cnc(N(C)C)nc32)c1`, the Potency in [1] was more than 11.4 µM; in [5], more than 9.22 µM; in [6] it was more than 46 µM; in [11], 0.316 µM (active). In addition, the activity change, negative = inhibition was 122% [activator] (active) in [2] and 154% [activator] (active) in test [3]. In addition, in test [4], the activity, negative = inhibition is 215% [activator] (active). Further, the Potency entry in test [7] and in test [10] was “inactive” each time. In test [9], the outcome was inactive.
